Measured values taken from the supplement of paper PMC10981050.
Values joined by “and” are separate entries in the source; they are usually repeats but may differ in a detail not shown here. Identical values can stand only once. Counter-ions that a name gives are not always drawn.

Key:
Assay in all cases: cell viability relative to vehicle control; higher = less cytotoxic
Details in all cases: 10 µM
[1] = test system: K562
Outline: (§1)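 CRISPR-edited SRSF2 P95 mutant and isogenic wild-type clones of four leukaemia lines were screened against Selleck bioactive, kinase and epigenetic probe libraries, with identity-inconsistent compounds removed. Compounds were acoustically dispensed into 384-well plates at a single 10 µM dose, with 2000 cells in 50 µL medium per well. After 48 h, supernatant was removed and CellTiter-Glo luminescence was read. Viability was expressed as percent of the on-plate DMSO vehicle control, analysed in Genedata Screener.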

[2] = test system: MARIMO
Outline: as §1

[3] = test system: MOLM14
Outline: as §1

[4] = test system: OCI-AML2
Outline: as §1

Structure (SMILES)	cell viability ([1]; SRSF2 genotype: SRSF2 P95H/wt)	cell viability ([1]; SRSF2 genotype: SRSF2 wt/wt)	cell viability ([2]; SRSF2 genotype: SRSF2 P95H/wt)	cell viability ([2]; SRSF2 genotype: SRSF2 wt/wt)	cell viability ([3]; SRSF2 genotype: SRSF2 P95H/wt)	cell viability ([3]; SRSF2 genotype: SRSF2 wt/wt)	cell viability ([4]; SRSF2 genotype: P95H/wt)	cell viability ([4]; SRSF2 genotype: wt/wt)
Cc1c(C(C)C)c(=O)n(-c2ccccc2)n1C [Propyphenazone (4-Isopropylantipyrine)]	101% and 105%	97.5%	94%	105%	94.3%	101%	86.9%	97.4%
C[C@H]1COc2c(N3CCN(C)CC3)c(F)cc3c(=O)c(C(=O)O)cn1c23 [Levofloxacin (Levaquin)]	95.5% and 83.8%	87.5%	90.4%	101%	95.2%	88%	87.3%	88.3%
Cc1ccccc1N1CCN(CCc2nnc3n2CCCC3)CC1 [Dapiprazole Hydrochloride]	103% and 96%	93.2%	97.7%	110%	97%	102%	96.4%	97.1%
COc1cc(OC2CCN(C)CC2)ccc1Nc1ncc2c(n1)n(C1CCCC1)c(=O)n2C	81.2% and 76.4%	78.1%	44.7%	38.6%	10.8%	14%	4.89%	13.5%
CC1(C)CCCC2(C)C1CCC1(C)OC(=O)CC12 (centres undefined) [Sclareolide (Norambreinolide)]	109% and 97.8%	99.8%	95.2%	98.7%	101%	106%	102%	89.7%
Cc1[nH]c(=O)c(C#N)cc1-c1ccncc1 [Milrinone (Primacor)]	102% and 97.3%	94.1%	96.1%	93.1%	98.8%	99.1%	101%	96%
O=C(O)c1ccc(O)c(O)c1 [Protocatechuic acid]	101% and 97.7%	93.3%	93.1%	96.1%	96.8%	103%	98.4%	104%
CN(C(=O)CNC(=O)/C=C/c1cccc(Cl)c1)C1CCS(=O)(=O)CC1	35.4% and 33%	28.4%	103%	104%	105%	86%	101%	104%
CC(=O)[C@@]1(O)CC[C@H]2[C@@H]3C[C@H](C)C4=CC(=O)CC[C@]4(C)[C@H]3CC[C@@]21C [Medroxyprogesterone]	97.3% and 90.1%	91.8%	74%	92.8%	103%	100%	103%	104%
O=c1cc(-c2ccc(O)cc2)oc2cc(O)cc(O)c12 [Apigenin]	102% and 96.4%	96%	85.9%	99.8%	55.4%	57.5%	67.9%	63.6%
CCCNC(=O)c1cn2ncnc(Nc3cc(C(=O)NC4CC4)ccc3C)c2c1C	90.9% and 95.7%	93.3%	99.5%	101%	91.8%	95.8%	91.3%	95.9%
CN1CCN(c2ccc(C(=O)Nc3n[nH]c4ccc(Cc5cc(F)cc(F)c5)cc34)c(NC3CCOCC3)c2)CC1 [Entrectinib (RXDX-101)]	0.53% and 0.51%	0.41%	0.56%	2.11%	0.29%	0.28%	0.22%	0.35%
CCCN[C@H]1CCc2nc(N)sc2C1 [Pramipexole dihydrochloride]	103% and 96.9%	110%	103%	94.2%	79.1%	97.8%	103%	111%
COc1cc([C@@H]2c3cc4c(cc3[C@@H](O[C@@H]3O[C@@H]5CO[C@@H](c6cccs6)O[C@H]5[C@H](O)[C@H]3O)[C@H]3COC(=O)[C@H]23)OCO4)cc(OC)c1O [Teniposide (Vumon)]	8.79% and 17.8%	6.27%	3.97%	2.15%	0.52%	0.37%	0.66%	0.72%
OCCN(CCO)c1nc(N2CCCCC2)c2nc(N(CCO)CCO)nc(N3CCCCC3)c2n1 [Dipyridamole (Persantine)]	95.7% and 95.1%	94.8%	93.1%	114%	111%	107%	99.9%	108%
OCc1ccc(O)cc1 [4-Hydroxybenzyl alcohol]	108% and 106%	111%	98%	112%	108%	109%	111%	95.3%
C[C@@H]1CC[C@@]2(OC1)O[C@H]1C[C@H]3[C@@H]4CC=C5C[C@@H](O[C@@H]6O[C@H](CO)[C@@H](O[C@@H]7O[C@@H](C)[C@H](O[C@@H]8O[C@@H](C)[C@H](O)[C@@H](O)[C@H]8O)[C@@H](O)[C@H]7O)[C@H](O)[C@H]6O[C@@H]6O[C@@H](C)[C@H](O)[C@@H](O)[C@H]6O)CC[C@]5(C)[C@H]4CC[C@]3(C)[C@@]1(O)[C@@H]2C [Chonglou Saponin VII]	0.5% and 0.49%	0.46%	0.43%	0.55%	0.44%	0.46%	0.37%	0.47%
CC(C)C[C@H](NC(=O)[C@H](Cc1ccccc1)NC(=O)c1cnccn1)B(O)O [Bortezomib (Velcade)]	1.99% and 2.21%	1.46%	0.39%	0.93%	0.29%	0.31%	0.19%	0.25%
CC#CC(=O)N1CCC[C@H]1c1nc(-c2ccc(C(=O)Nc3ccccn3)cc2)c2c(N)nccn12 [Acalabrutinib (ACP-196)]	93.2% and 96.6%	94.1%	101%	113%	95.4%	100%	90.2%	96.9%
COc1ccc2[nH]c([S@@+]([O-])Cc3ncc(C)c(OC)c3C)nc2c1 [Esomeprazole sodium]	98.5% and 100%	94.4%	98.8%	99.8%	97.4%	90.9%	96%	91.8%
O=C(NCCCNc1nc(Nc2cccc(CN3CCOCC3)c2)ncc1C1CC1)C1CCC1	74.5% and 95.7%	84.8%	69.5%	74.1%	8.31%	6.65%	17.8%	21.4%
Cc1noc(-c2ccc(CSCCC(=O)O)cc2)c1NC(=O)OC(C)c1ccccc1Cl (centres undefined)	106% and 105%	104%	101%	113%	104%	102%	104%	111%

Structure (SMILES)	cell viability ([1]; SRSF2 genotype: SRSF2 P95H/wt)	cell viability ([1]; SRSF2 genotype: SRSF2 wt/wt)	cell viability ([2]; SRSF2 genotype: SRSF2 P95H/wt)	cell viability ([2]; SRSF2 genotype: SRSF2 wt/wt)	cell viability ([3]; SRSF2 genotype: SRSF2 P95H/wt)	cell viability ([3]; SRSF2 genotype: SRSF2 wt/wt)	cell viability ([4]; SRSF2 genotype: P95H/wt)	cell viability ([4]; SRSF2 genotype: wt/wt)
COc1cc(O)cc2c1C(=O)C[C@@H](c1ccccc1)O2 [Alpinetin]	107% and 103%	96.5%	101%	109%	109%	110%	102%	106%
O=C(NCC1(c2nc(-c3ccccc3)cs2)CCOCC1)c1cccc(-c2noc(C(F)(F)F)n2)c1	82.1% and 90.7%	86.5%	86.5%	85.5%	87.9%	97.8%	75.7%	79.3%
COc1ccc2cc1Oc1ccc(cc1)C[C@H]1c3cc(c(OC)cc3CCN1C)Oc1c(O)c(OC)cc3c1[C@H](C2)N(C)CC3 [Fangchinoline]	5.78% and 5.22%	5.07%	12.1%	1.57%	0.48%	0.53%	0.4%	0.56%
COc1cc(F)c(F)c(Nc2ccc(I)cc2F)c1NS(=O)(=O)C1(C[C@H](O)CO)CC1 [Refametinib (RDEA119, Bay 86-9766)]	53.8% and 59.1%	62.1%	31.8%	33%	30.7%	22.7%	35.4%	35.1%
O=C(Oc1cccc(F)c1OC(=O)c1cccc(O)c1)c1cccc(O)c1	92.4% and 99.5%	94.9%	68.8%	88.4%	78.4%	80.3%	92.6%	82.4%
CC(C)CCn1c(CN2CCN(C(=O)C3CC3)CC2)nc2c1c(=O)n(C)c(=O)n2C	105% and 116%	112%	99.7%	102%	105%	104%	114%	116%
CN[C@@H]1[C@H](O)[C@H](NC)[C@H]2O[C@@]3(O)C(=O)C[C@@H](C)O[C@H]3O[C@@H]2[C@H]1O [Spectinomycin 2HCl]	101% and 102%	93.5%	103%	102%	104%	99%	106%	94.4%
C=CC[C@@H]1/C=C(\C)C[C@H](C)C[C@H](OC)[C@H]2O[C@@](O)(C(=O)C(=O)N3CCCC[C@H]3C(=O)O[C@H](/C(C)=C/[C@@H]3CC[C@@H](O)[C@H](OC)C3)[C@H](C)[C@@H](O)CC1=O)[C@H](C)C[C@@H]2OC [Tacrolimus (FK506)]	90.3% and 93.4%	84.9%	94.3%	97.2%	92.2%	96.3%	91.4%	98.2%
O=C(Nc1ccc2c(O)cc(S(=O)(=O)O)cc2c1)Nc1ccc2c(O)cc(S(=O)(=O)O)cc2c1 [AMI-1, free acid]	105% and 92.6%	109%	100%	110%	103%	108%	109%	112%
Cc1cc(=O)oc2ccc(O)cc12 [6-Hydroxy-4-methylcoumarin]	111% and 101%	107%	107%	97%	101%	103%	96%	104%
CCCCCCCCC(=O)O [Nonanoic acid]	98.3% and 102%	102%	108%	106%	98.4%	102%	107%	97%
CC12CCC(CC1=O)C2(C)C (centres undefined) [Camphor]	102%	103%	104%	108%	105%	104%	102%	99.1%
COC(=O)Nc1nc2cc([S+]([O-])c3ccccc3)ccc2[nH]1 (centres undefined) [Oxfendazole]	50.5% and 57.7%	58.5%	55.2%	49.4%	70.5%	70.4%	80%	78%
CC(=O)[C@H]1CC[C@H]2[C@@H]3CC=C4C[C@@H](O)CC[C@]4(C)[C@H]3CC[C@]12C [Pregnenolone]	103% and 108%	107%	103%	105%	101%	105%	100%	107%
C=CCn1c(=O)c2cnc(Nc3ccc(N4CCN(C)CC4)cc3)nc2n1-c1cccc(C(C)(C)O)n1	8.01% and 13.9%	10.5%	11.7%	6.8%	11.6%	4.1%	9.17%	8.01%
O=C(O)c1cc(C(F)(F)F)ccc1N1CC[C@H](OCc2ccccn2)C1	107% and 109%	100%	114%	113%	102%	102%	106%	104%
CN(C)CCC(c1ccc(Br)cc1)c1ccccn1 (centres undefined) [Brompheniramine hydrogen maleate]	95.3% and 97.4%	91.3%	86.2%	90.7%	101%	98.8%	112%	109%
N#Cc1c(NC(=O)c2cccc3ccccc23)sc2c1CCCC2 [JNK inhibitor IX]	16.2% and 37.1%	34.9%	6.04%	9.03%	14.5%	3.68%	8.78%	12.3%
CCN(CC)c1ccc2cc(-c3nc4ccccc4s3)c(=O)oc2c1 [Coumarin 6]	106% and 105%	102%	106%	112%	108%	107%	101%	108%
NCCCCCC(=O)O	99% and 100%	99.6%	101%	98.5%	103%	105%	113%	99%
NCCCNCCCCNCCCN [Spermine]	104% and 102%	104%	103%	111%	100%	103%	101%	106%
